Assay results published in PubChem BioAssay (NCI).
The panel holds about 83,000 compounds, 20% with a hit somewhere; the sample as a whole holds those more often.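 A percent growth of 40 corresponds to 60% growth inhibition; 0 means no net growth; -100 means all cells died. Active threshold: below 10.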 Values without a mark were called inactive. Active and inactive are the calls of the source.

Each compound was assayed on MDA-MB-468 breast (assay: NCI-60 one-dose screen, 48 h (100 = growth as untreated, 0 = no growth, -100 = all killed)). Conditions: 10 µM unless noted.
`CCOC(=O)C(=Cc1cccc(C#N)c1)C(=O)OCC` was tested, and the growth was 43%.
`c1ccc(C2NCCNC2c2ccccc2)cc1` (stereo unspecified) gave a growth of 111%.
For `CCN1CCCC1CNC(=O)c1ncc(-c2ccc(C(F)(F)F)cc2)c(NC2CCCCCC2)n1` (stereo unspecified), the growth was 80.8%.
In the case of `C=C(C)[C@@H]1CC[C@]2(C(=O)N3CCN(C)CC3)CC[C@]3(C)[C@H](CC[C@@H]4[C@@]5(C)C/C(=C/c6ccncc6)[C@H](O)C(C)(C)[C@@H]5CC[C@]43C)[C@@H]12`, the growth is reported as -25.5% [100 µM] (active).
`COc1ccc(S(=O)(=O)NCCCNc2nccc(-c3c(-c4cccc([N+](=O)[O-])c4)nc4sccn34)n2)cc1` gave a growth of 16.2%.
`CCCCN1CCN(c2ccc3nc(-c4ccc5nc(-c6ccc(OC)c(OC)c6)[nH]c5c4)[nH]c3c2)CC1` was tested, and the growth was -74.9% (active).
`COc1ccc(-c2n[nH]nc2-c2cc3ccccc3s2)cc1O` was tested, and the growth was 40.8%.
`COc1ccc(C(=O)n2cc(C=O)c3ccccc32)cc1` gave a growth of 105%.
For `COc1cc2c(cc1O)CC[C@@H]1[C@@H]2CC[C@]2(C)[C@@H](OCCN(C)C)CC[C@@H]12`, the growth was 19.3%.
Work on `ON1CCCC1` yielded a growth of 108%.
With `CCOC(=O)c1c(NC(=O)c2ccc(C(C)C)cc2)sc2c(CN(C)C)c(O)ccc12` the growth was -53.1% (active).
For `CNC(=O)c1ccccc1Nc1nc(Nc2cc(OC)c(OC)c(OC)c2)ncc1Br`, the growth was -46.6% (active).
In the case of `CO[C@@]12[C@@H]3NC3CN1C1=C(C(=O)C(N)=C(C)C1=O)[C@@H]2COC(N)=O` (stereo partly specified), the growth is reported as -14.1% (active).
With `COc1ccc(-c2nn(-c3ccccc3)cc2/C=C/C(=O)OCc2cn(-c3ccc(F)c(Cl)c3)nn2)cc1` the growth was 72.2%.
`C[C@H]1[C@H](C)CC[C@]2(CO)CC[C@]3(C)C(=CC[C@@H]4[C@@]5(C)Cc6c([nH]c7ccccc67)C(C)(C)[C@@H]5CC[C@]43C)[C@H]12` gave a growth of 77.8%.
Compound `COc1cc2oc(-c3cccc(C(=O)Nc4ccc(C)cc4)c3)cc(=O)c2c(OC)c1OC` has a growth of 54.5%.
`CN(C)CCCNc1nn2c(=O)c3ccccc3nc2c2ccccc12` gave a growth of 53.4%.
`Nc1ccc(NC(=O)c2cccc(N)c2)cc1` gave a growth of 94.2%.
Compound `COc1cc(C2CC(c3ccc(C)cc3)=NN2C=O)ccc1OCCN(C)C` (stereo unspecified) has a growth of 93.1%.
For `Cc1ccc(C(F)(F)F)cc1N1CCN(C(=O)[C@H]2C[C@H]2c2ccc(C(F)(F)F)nc2)CC1`, the growth was 65.6%.
`CS(=O)CC1=NC(=N)N=C1CS(C)=O` (stereo unspecified) showed a growth of 88.5%.
`Oc1ccc(CSc2nnc(-c3ccc(Br)cc3)o2)c2cccnc12` was tested, and the growth was 35.4%.
In the case of `N#CSCC1CC(O)(c2ccccc2)C(c2ccccc2)C(c2ccc(Cl)cc2)O1` (stereo unspecified), the growth is reported as -58.9% (active).
With `Clc1ccc(N2N=C(c3cccc(Nc4ccncc4)c3)CC2c2ccc3c(c2)OCO3)cc1` (stereo unspecified) the growth was 62.1%.
Compound `CC1(C)NCCC[C@]2(C)[C@H]3C/C(=N\O)C4[C@@H]5C[C@@](C)(CO)CC[C@]5(C)CC[C@@]4(C)[C@]3(C)CC[C@@H]12` (stereo partly specified) has a growth of 89.4%.
With `N#CN1CC[C@H](C(=O)Nc2cc3cc(C(N)=O)ccc3cn2)C1` the growth was -46.2% (active).
`CC1=C(C(=O)OCC2CCN(C(=O)OC(C)(C)C)CC2)[C@@H](c2cccc(C#N)c2)C2=C(CC(C)(C)CC2=O)N1` showed a growth of 52.2%.
Work on `COc1ccc(C(C)=O)cc1S(N)(=O)=O` yielded a growth of 99.4%.
Work on `O=C(O)c1nc(-c2ccccc2)oc1N1CCOCC1` yielded a growth of 99.8%.
For `CSc1nc(=O)n(Cc2ccc(Cl)cc2)c(=O)[nH]1`, the growth was 121%.
With `O=C(Nc1ccc(Cl)cc1)Nc1nc2ccc(OC(F)(F)F)cc2o1` the growth was 89%.
Compound `CCCCn1c(=O)c2c(nc3n2CCCN3CCc2ccc(OCC(=O)NCCN(CC)CC)cc2)n(CCCC)c1=O` has a growth of 43.7%.
For `Cc1cc(-c2ccc(Cl)cc2)n(Cc2nnc(SCC(=O)Nc3ccc(S(N)(=O)=O)cc3)n2C2CCCCC2)n1`, the growth was 117%.
Compound `C=C1CC[C@H]2[C@@](C)(CCC3OC(c4ccc(OCc5cn(C6CC(OC(C)=O)C(OC(C)=O)C(COC(C)=O)O6)nn5)cc4)OC[C@]32C)[C@@H]1/C=C/C1=CCOC1=O` (stereo partly specified) has a growth of 47.3%.
Work on `COC(=O)Nc1nc2ccc(S(=O)c3ccccc3)cc2[nH]1` (stereo unspecified) yielded a growth of 33.8%.
In the case of `Nc1cc(-c2c[nH]c3ccc(Cl)cc23)nc2cc(-c3c[nH]c4ccc(Cl)cc34)nn12`, the growth is reported as 68.2%.
